# Laboratory results published in PubChem BioAssay AID504465 (National Center for Advancing Translational Sciences (NCATS), 2011).
# Hit rate of the full screen: of about 2,100 compounds, about 210 (10%) were called active. Roughly 53% stayed inconclusive and do not appear here. Calls follow the shape of the dose curve; as a rule, active = well fitted inhibition curve with a large enough effect; inconclusive = small, poorly fitted or top-dose-only effect, or effect the other way; inactive = no such curve, though single readings can be large or run the other way. This is one part of the list. A call without a number means that no potency is given here.
# Experiment: IN Cell qHTS Assay for Inhibitors of the mTORC1 Signaling Pathway in MEF (Tsc2-/-, p53-/-) Cells: Sytravon; also: nearly all actives have a fitted effect of over 60% in size
# Settings: phospho-rpS6 immunofluorescence, 24 h; series mostly up to 38.3 µM
# Procedure, shortened: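 Tsc2-/-, p53-/- MEFs (empty-vector) treated with compound 24 h at 37 degree Celsius, then fixed and stained for phospho-rpS6 Ser235/236 (Alexa-488) plus Hoechst. Reported as % positive cells, thresholds set against 7.5 nM rapamycin and DMSO wells.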
# Potency is read from the fitted curve at half-maximal effect.
row,SMILES,Potency
1,CN(C)c1ccc(/C=C(\C#N)c2nc(-c3ccc(Cl)c(Cl)c3)cs2)cc1,inactive
2,COc1cc2cc(CNc3ccc(C)cc3)c(=O)n(CC(=O)Nc3ccc(F)cc3F)c2cc1OC,inactive
3,Cc1oc2ccc(O)c(CN3CCC(C)CC3)c2c1C(=O)Nc1ccccc1,5.21 µM (active)
4,Cc1ccccc1NC(=O)Cn1c(=O)n(CCCCCC(=O)NCc2ccc3c(c2)OCO3)c(=O)c2sccc21,inactive
5,CC1CCCCN1CCCNC(=O)c1cc(Sc2cccc(Cl)c2)nc2ccccc12 (stereo not given),inactive
6,COc1cc(S(=O)(=O)NCCc2c(C)[nH]c3ccccc23)c(C)cc1C,inactive
7,Cc1c(Cl)cccc1NC(=O)c1ccc2c(c1)nnn2C1CCCC1,inactive
8,CCCCOc1cccc(NC(=O)c2cccc(C(=O)Nc3cccc(OCCCC)c3)c2)c1,11.7 µM (active)
9,CC(=O)N1c2ccc(S(=O)(=O)NCC3CCC(C(=O)Nc4cc(C)cc(C)c4)CC3)cc2CC1C (stereo not given),inactive
10,CCOC(=O)c1c(NC(=O)c2ccc(S(=O)(=O)N3CCCC(C)C3)cc2)sc2c1CCN(C(C)C)C2 (stereo not given),inactive
11,Cc1cccc(NC(=O)CSc2nc3ccccc3c3nc(CCn4cncc4C)nn23)c1,inactive
12,COc1ccc(OC)c(NC(=O)Cn2c(=O)n(Cc3ccccc3)c(=O)c3ccccc32)c1,inactive
13,COc1ccccc1NC(=O)c1c(NCc2ccc(C)o2)sc2c1CCC(C)C2 (stereo not given),inactive
14,COc1ccc(NC(=O)c2c(NCc3ccc(C)o3)sc3c2CCC(C)C3)cc1 (stereo not given),inactive
15,Cc1ccc(C2c3c(-c4cc(C)ccc4O)n[nH]c3C(=O)N2Cc2ccco2)cc1 (stereo not given),inactive
16,CCCN(CCC)CCCNC(=O)c1cc2c(-c3ccc(OC)c(OC)c3)nn(C)c2s1,16.5 µM (active)
17,Cc1ccc(C)c(CN2C(=O)c3ccccc3S(=O)(=O)c3ccc(C(=O)NCCCN4CCCC(C)C4)cc32)c1 (stereo not given),5.21 µM (active)
18,Nc1c(C(=O)Nc2ccccc2F)sc2nc3c(cc12)CCCCCC3,inactive
19,CCOC(=O)c1cc(-c2ccccc2)n(CCC(=O)Nc2ccc(C(F)(F)F)cc2)c1C,inactive
20,CCC1=Nc2cc(C(=O)NC3CCCC3)ccc2Sc2ccc(Cl)cc21,inactive
21,Cc1nc2scc(C)n2c(=O)c1S(=O)(=O)Nc1ccc(N2CCN(S(C)(=O)=O)CC2)cc1,inactive
22,CCc1ccccc1-n1c(SCC(=O)Nc2ccc(C)cc2)nc2n[nH]c(C)c2c1=N,inactive
23,Cc1cc(Cl)ccc1NC(=O)C1CCCN1S(=O)(=O)c1ccc2c(c1)CCCC(=O)N2 (stereo not given),inactive
24,CCOc1ccccc1C(=O)N(Cc1ccco1)Cc1ccccc1F,inactive

row,SMILES,Potency
1,O=C(NCc1ccc(Cl)cc1Cl)c1cccc(N2CCCS2(=O)=O)c1,inactive
2,Cc1cc(C)c2c(CC(=O)N(Cc3ccc(N(C)C)cc3)Cc3ccco3)coc2c1,6.56 µM (active)
3,CCS(=O)(=O)c1ncc(Cl)c(C(=O)N(Cc2ccccc2)c2ccc(OC)cc2)n1,3.29 µM (active)
4,COC(=O)c1c(C)oc2ccc(N(C(=O)c3ccncc3)S(=O)(=O)c3cc(C)ccc3C)cc12,inactive
5,COc1ccc(NC(=O)c2c(C)oc3ccc(O)c(CN4CCCCCC4)c23)cc1,inactive
6,Cc1ccc(NC(=O)C2CCCN(S(=O)(=O)c3ccc4c(c3)CCCC(=O)N4)C2)cc1Cl (stereo not given),inactive
7,O=C(Nc1cccc(C(=O)N2CCN(c3ccc(Cl)cc3)CC2)c1)c1nsc2ccccc12,inactive
8,COc1ccccc1Nc1c2c(nc3ccc(NC(=O)c4ccc(N(C)C)cc4)cc13)CCCC2,2.07 µM (active)
9,COc1ccccc1C1C(C(=O)Nc2ccccc2)=C(C)Nc2nc(-c3ccccc3)nn21 (stereo not given),inactive
10,CCCCN1C(=O)c2[nH]nc(-c3ccccc3O)c2C1c1cccc(OCc2ccccc2)c1 (stereo not given),20.7 µM (active)
11,Cc1nn(-c2ccc(N3CCOCC3)nn2)c(C)c1CCC(=O)NCc1ccccc1F,inactive
12,Cc1ccc(Cl)cc1-n1ncc2c(NC3CCCCCC3)ncnc21,inactive
13,CC1CCCN(CCCNC(=O)c2ccc3c(c2)N(Cc2cccc(Cl)c2)C(=O)c2ccccc2S3(=O)=O)C1 (stereo not given),inactive
14,Nc1c(C(=O)c2ccc(F)cc2)sc(Nc2ccccc2F)c1S(=O)(=O)c1ccc(Br)cc1,inactive
15,CC(=O)c1ccc(C(=O)N(CCCN(C)C)c2nc3c(C)c(C)ccc3s2)cc1,14.7 µM (active)
16,O=C(NCc1ccccc1)c1nc(S(=O)(=O)Cc2ccccc2)ncc1Cl,18.5 µM (active)
17,CC(=O)c1c(C)oc2ccc(N(C(=O)c3ccncc3)S(=O)(=O)c3ccc(F)cc3C)cc12,inactive
18,Cc1ccc2nc3sc(C(=O)Nc4ccc(F)cc4)cc3cc2c1,2.33 µM (active)
19,O=C(NCC1CCN(Cc2cccc(F)c2)CC1)c1cc2ccc3cccnc3c2[nH]1,inactive
20,CCOC(=O)c1cccc(NC(=O)c2cc3sccc3n2Cc2ccc(Cl)cc2)c1,inactive
21,CCCCS(=O)(=O)c1nc(-c2ccc(Br)cc2)cc(-c2ccccc2)c1C#N,3.29 µM (active)
22,CCCC(=O)Nc1cccc(-c2cn3c(C)csc3n2)c1,inactive
23,CCCCNC(=O)c1cc(-c2cccnc2)nc2ccc(S(=O)(=O)NCCCC)cc12,inactive
24,COc1cc(C(=O)N2CCc3c([nH]c4ccccc34)C2c2ccc(C)cc2)cc(OC)c1OC (stereo not given),inactive

row,SMILES,Potency
1,CCOC(=O)c1c(NC(=O)c2nc(S(C)(=O)=O)ncc2Cl)sc(C(C)=O)c1C,5.85 µM (active)
2,Cc1ccc(NC(=O)Cn2c(=O)c(CNc3ccccc3)cc3cc4c(cc32)OCCO4)cc1,inactive
3,CCCC(=O)C1=C(c2ccc(C)cc2)N(C(=O)CCC)n2cnnc2S1,inactive
4,O=C(Cn1c(=O)c2cccn2c2ccc(F)cc21)NCc1cccc(Cl)c1,inactive
5,COc1ccc(C)cc1NC(=O)c1cc(S(=O)(=O)N2CCN(c3cccc(C)c3C)CC2)ccc1F,inactive
6,CCc1cccc(NC(=O)c2ccc(CNS(=O)(=O)c3ccc4c(c3)C(C)(C)C(=O)N4C)cc2)c1,inactive
7,CCC1CCCCN1CCCNC(=O)c1c(C)oc2ncn(CC(C)C)c(=O)c12 (stereo not given),inactive
8,CCc1ccc(C(=O)c2cnc3ccc(F)cc3c2S(=O)(=O)c2ccccc2)cc1,4.65 µM (active)
9,CCOC(=O)c1c(-c2ccccc2)oc2ccc(N(C(C)=O)S(=O)(=O)c3ccc(CC)cc3)cc12,inactive
10,CCC(C(=O)Nc1ccc(C)c(Cl)c1)n1c(=O)c(-c2ccccc2NC(C)=O)nc2ccccc21 (stereo not given),inactive
11,Cc1cccc(CC(=O)Nc2ccc3nc(N4CCC(C)CC4)cc(C)c3c2)c1,inactive
12,Cc1ccc(CNc2nc3c(c(=O)n(C)c(=O)n3C)n2Cc2ccc(Cl)cc2)cc1,inactive
13,CCOc1ccc(NC(=O)Cn2c(=O)n(CCCCCC(=O)NCc3ccccc3)c(=O)c3sccc32)cc1,inactive
14,COc1ccccc1NC(=O)c1c(NCc2ccc(C)o2)sc2c1CCCCC2,inactive
15,Cc1cccc(C2C=C(c3ccc(C)c(C)c3)Nc3nnnn32)c1 (stereo not given),inactive
16,CCOC(=O)Cn1c(=O)n(C2CCCCC2)c2nc(-c3cccc(C)c3)nc(C(N)=O)c21,inactive
17,CCCN1CCN(CCCNC(=O)c2ccc3c(c2)sc2nc(-c4ccc(OCC)cc4)cn23)CC1,1.85 µM (active)
18,CC(C)c1ccc(C2CC(=O)Nc3cc4c(cc32)OCCO4)cc1 (stereo not given),inactive
19,O=C(Nc1ccc(Br)cc1F)c1cc(S(=O)(=O)NC2CCCC2)ccc1F,inactive
20,COc1ccccc1CNC(=O)CCc1c(C)c2ccc(OC)c(C)c2oc1=O,1.47 µM (active)
21,CCOCc1cc(CN2CCN(c3cccc(C(F)(F)F)c3)CC2)c(O)c2ncccc12,inactive
22,CCCN1C(=O)C(Cc2nc3ccccc3c(=O)n2CC)c2cc(Br)ccc21 (stereo not given),inactive
23,COc1ccc(-c2ccc3c(N)c(C(=O)Nc4cccc(C)c4)sc3n2)cc1,13.1 µM (active)
24,COc1ccc(NC(=O)Cn2c(=O)n(CCCC(=O)NCc3ccccc3OC)c(=O)c3ccccc32)cc1Cl,inactive

row,SMILES,Potency
1,COc1ccc(-c2nc(SCC(=O)Nc3ccc4c(c3)OCO4)c(-c3ccc(OC)cc3)[nH]2)cc1,inactive
2,Cc1ccc(CSc2oc(-c3ccco3)nc2S(=O)(=O)c2ccc(Cl)cc2)cc1,inactive
3,COc1ccc(C2C(=O)N(C3CCCCCC3)CC(=O)N2CCc2ccccc2)cc1 (stereo not given),inactive
4,CCCCN(C)CCCNC(=O)C1CCN(c2nc3ccc(CC)cc3s2)CC1,5.21 µM (active)
5,COc1ccc(C(=O)NCC(c2ccc(Cl)cc2)N2CCCCC2)cc1 (stereo not given),inactive
6,Cn1c(=O)c2c(-c3ccc(Br)cc3)n(Cc3ccc(F)cc3)cc2n(C)c1=O,inactive
7,Cc1cccc(C(=O)Nc2ccccc2SCc2cc(=O)c3cccc(C)c3[nH]2)c1,inactive
8,COc1ccc(Oc2nc3c(C)cccn3c(=O)c2/C=C(\C#N)c2nc3ccccc3[nH]2)cc1,inactive
9,CCOC(=O)c1sc2ccccc2c1S(=O)(=O)Nc1ccc(CC)cc1,inactive
10,CCOc1ccc(CNC(=O)CCCc2cn(C)c3ccccc23)cc1OC,inactive
11,COc1ccc(NC(=O)c2cc3c(=O)n(Cc4ccco4)ccc3nc2C)cc1,inactive
12,Cc1ccc(C)c(NC(=O)CSc2cn(CC(=O)N3CCCC3)c3ccccc23)c1,inactive
13,Brc1ccc(CNCCCSc2nnnn2-c2ccccc2)cc1,inactive
14,CC(C)Cc1cc(C(=O)NCc2ccc(Cl)cc2)no1,inactive
15,CN(C)c1ccc(NC(=O)Cn2cc(S(=O)(=O)Cc3ccccc3Cl)c3ccccc32)cc1,10.4 µM (active)
16,CN(C)S(=O)(=O)c1ccc(C(=O)Nc2ccc(-n3nncc3-c3ccccc3)cc2)cc1,inactive
17,CCOc1ccccc1NC(=O)c1c(NCc2cccs2)sc2c1CCC(C)C2 (stereo not given),inactive
18,O=C(Nc1ccc(Br)cc1)c1cc(S(=O)(=O)N2CCc3ccccc32)ccc1F,inactive
19,COc1ccc(NC(=O)c2c(C)oc3ccc(O)c(CN4CCCC(C)C4)c23)cc1 (stereo not given),inactive
20,Cc1cc(C)cc(NS(=O)(=O)c2ccc(-c3cc(C)no3)s2)c1,inactive
21,COc1ccccc1CNC(=O)C(=O)NCC(c1cccnc1)N1CCN(c2ccc(F)cc2)CC1 (stereo not given),inactive
22,CCOc1ccc(Nc2nc(-c3cccc(Cl)c3)c3c(n2)-c2ccccc2OC3)cc1,2.07 µM (active)
23,Cc1ccc(Cl)cc1N1CCN(C(=O)c2ccc3c(c2)N(Cc2ccc(F)cc2)CCS3)CC1,inactive
